Compound activity (PubChem)
The list is not random: actives were taken first. Their share in the collection is about 3.5%.
Anthrax LF inh2: Bacillus anthracis LF protease inhibitors, primary screen, biochemical, multiplex microsphere, MLPCN library. Lethal factor (Bacillus anthracis), P15917. multiplex microsphere protease cleavage assay. inhibition, % at 10 µM. actives 0.12% (n = 360,000)
Bead autofluor: compound fluorescence in toxin protease inhibitor counterscreen. compound autofluorescence counterscreen, microsphere flow cytometry; hits give high values. fluorescence intensity (test concentration not listed). actives 3.1% (n = 360,000); in the data active means fluorescence intensity above about 16000; inconclusive means no clear call, values can overlap the other calls
BoNT A protease: BoNT/A light chain protease inhibitors, primary screen, biochemical, flow cytometry, MLPCN library. multiplex microsphere protease substrate cleavage. actives 0.17% (n = 360,000). AID 588499, 2011. inhibition, % at 10 µM. Botulinum neurotoxin type A light chain protease (Clostridium botulinum A str. ATCC 3502)
BoNT F protease: BoNT/F light chain protease inhibitors, primary screen, biochemical, flow cytometry, MLPCN library; inhibition, % at 10 µM; Botulinum neurotoxin type F light chain protease (Clostridium botulinum); actives 0.22% (n = 360,000); Multiplex microsphere protease cleavage assay; in the data active means inhibition above about 35%, passing the limit was not always enough; inconclusive means no clear call, values can overlap the other calls
Numbers stand for hits; i = inactive; ? = inconclusive. Unless noted, no stated cut-off is given here; in the data, active means inhibition above about 30%; inconclusive means no clear call, values can overlap the other calls; inactive means below that.

SMILES | Anthrax LF inh2 | Bead autofluor | BoNT A protease | BoNT F protease
COc1ccccc1NC(=O)c1ccc(C(=O)Nc2ccccc2OC)nc1 | i | i | i | i
O=C(C1CSC2(c3ccc(F)cc3)CCC(=O)N12)N1CCCCCC1 (stereo not drawn) | i | 20230 | i | i
CC(C)CN1C(=O)c2ccc(NC(=O)c3cccs3)cc2C1=O | i | 24092 | ? | i
N#Cc1ccc(CC(=O)c2ccccc2)[nH]c1=O | i | i | i | i
CCOC(=O)Cn1nnnc1CN(Cc1cccs1)Cc1cc2cc(C)ccc2[nH]c1=O | i | 16529 | i | i
CCCn1nc(C(=O)Nc2cc(C(=O)OC)ccc2C)c2ccccc2c1=O | i | i | i | i
O=C1C2CC=CCC2C(=O)N1c1ncn[nH]1 (stereo not drawn) | i | 16218 | i | i
COc1ccc(Cl)cc1NC(=O)NCc1ccc2c(c1)OCO2 | i | i | i | i
c1ccc(COc2ccc(CNCc3cccs3)cc2)cc1 | i | 20591 | i | i
Cc1ccccc1N1C(=O)[C@@H]2Cc3ccccc3CN2C1=O | i | 19296 | ? | i
CCCc1cc(=O)[nH]c2nnc(SCC(=O)Nc3cccc(NC(C)=O)c3)n12 | i | ? | i | i
CC1CCN(C(=O)COC(=O)c2ccc(Cl)nc2)CC1 | i | i | i | i
O=C(Nc1ccn(Cc2ccc(Cl)cc2)n1)c1ccc2c(c1)OCO2 | i | 24410 | i | i
CC(=O)c1nn(-c2ccccc2)cc1C(=O)c1cccc(Br)c1 | i | i | i | i
Cc1nc2ccccc2c(=O)n1-c1ccc([N+](=O)[O-])cc1 | i | i | i | i
Cc1cc(N2CCCC2)c(F)cc1/C=C\[N+](=O)[O-] | 35 | i | 62 | i
COc1ccccc1NC(=O)c1ccc2c(c1)N(CC#N)C(=O)C(C)(C)O2 | i | i | i | i
O=S(=O)(c1cccc2nonc12)N1CCCCC1 | i | ? | i | i
O=C(CN1C(=O)COc2ccccc21)N1CCc2ccccc21 | i | i | i | i
COC(=O)C1C(=O)C2=C(CC1C)NC(C)=C(C(=O)OC(C)C)C2c1ccc(OC)c(O)c1 (stereo not drawn) | i | 22658 | i | i
CCOc1ccc(C(=O)NC(C)(C)CC)cc1 | i | i | i | i
COc1ccc(CN(C(=O)CN2C(=O)COc3ccccc32)C2CCCC2)c(OC)c1 | i | 21877 | i | i
Cc1ccc2[nH]c(=O)c(CN(CCO)C(=O)N(C)C)cc2c1 | i | 17576 | i | i
COc1ccc(C(=O)CCC(=O)O)c(C)c1 | i | 22646 | i | i
O=C(c1ccc2nc3ccc(Cl)cc3c(=O)n2c1)N1CCC2(CC1)OCCO2 | i | 19917 | i | i
SMILES | Anthrax LF inh2 | Bead autofluor | BoNT A protease | BoNT F protease
COC(=O)c1cc(S(=O)(=O)Nc2cc(OC)cc(OC)c2)c[nH]1 | i | i | i | i
CN1CCN(C(=O)Nc2cccc3ccccc23)CC1 | i | 18834 | i | i
Cc1ccccc1NC1=NC(=S)N(CC(N)=O)C12CCOC(C)(C)C2 (stereo not drawn) | i | i | i | 45.3
CSc1nc(=O)n2cccc(C)c2n1 | i | 21767 | i | i
COc1cc(C(C)=O)ccc1OC(=O)c1cc2cccc(OC)c2oc1=O | i | i | i | i
Cc1cccc(C(=O)NCCc2nnc(SCC(=O)Nc3nc(C)cs3)n2C)c1 | i | 16360 | ? | i
CN(C)S(=O)(=O)N1CCN(C(=O)c2ccccc2)CC1 | i | i | i | i
CC(=O)Nc1ccc(S(=O)(=O)Nc2cccc(-c3cn4cccnc4n3)c2)cc1 | i | i | i | i
O=C(c1ccco1)N(c1ccccn1)c1ccccn1 | i | 22821 | ? | i
O=C(Nc1nccs1)C1CC(=O)N(c2ccccc2Cl)C1 (stereo not drawn) | i | 23519 | i | i
CC(OC(=O)c1cccnc1Cl)C(=O)Nc1ccc2c(c1)OCO2 (stereo not drawn) | i | i | i | i
COc1cc(/C=C/C(=O)OCC(=O)NC(=O)C2COc3ccccc3O2)ccc1OC(F)F (stereo not drawn) | i | i | i | i
Cc1ccc(NC(=O)c2ccc3c(c2)N(CC(=O)N2CCCCC2)C(=O)C(C)(C)O3)cc1 | i | 23135 | i | i
CN1C(=O)c2ccc(C(=O)NCc3ccc4c(c3)OCO4)cc2C1=O | i | i | i | i
COC(=O)CSc1nnc(CNC(=O)c2ccc(S(=O)(=O)N3CCOCC3)cc2)n1C | i | i | i | i
Cc1cc2ncn(/N=C/c3cccnc3)c2cc1C | i | i | i | i
CC(=NOC(=O)c1ccc(I)cc1)c1nccs1 | i | i | i | i
O=C1CSc2ccc(C(=O)NCCC3=CCCCC3)cc2N1 | i | 23017 | ? | i
CCOc1ccc(NC(=O)Cn2nnc(C(=O)NCc3cccs3)c2N)cc1 | i | i | i | i
CCC1(C)Cc2c(C#N)c(N)sc(=S)c2CO1 (stereo not drawn) | 41.4 | i | 75.0 | i
CN(C)C(=O)c1ccc(NC(=O)c2cc(-n3cnnc3)ccc2Cl)cc1 | i | i | i | i
COc1cc2cc(CN(CCCO)S(=O)(=O)c3ccccc3Cl)c(=O)[nH]c2cc1OC | i | i | i | i
Cc1ccc(C(=O)Oc2ccc(C(=O)COC(=O)c3cnccn3)cc2)cc1 | i | 16162 | i | i
CC(C)N(Cc1nc(-c2ccccc2)no1)C(=O)Cc1ccccc1 | i | i | i | i
CCN(CC)c1ccc(NC(=O)c2ccco2)cc1 | i | 20274 | ? | i
SMILES | Anthrax LF inh2 | Bead autofluor | BoNT A protease | BoNT F protease
Cc1cc(C)nc(N/C(=N\S(=O)(=O)Cc2ccccc2)Nc2ccc(F)c(Cl)c2)n1 | i | i | i | i
Cc1ccc(-c2cc(C(=O)N3CCN(C(=O)c4ccco4)CC3)no2)cc1 | i | 20055 | i | i
C#CCN1C(=O)C(O)(CC(=O)c2cccc(OC)c2)c2ccccc21 (stereo not drawn) | i | i | i | i
COc1ccccc1C(=O)Nn1c(C2CCC2)nc2ccccc2c1=O | i | 23194 | ? | i
CCOC(=O)Nc1ccc2c(CNC(C)c3ccccc3OC)cc(=O)oc2c1 (stereo not drawn) | i | i | i | i
CCn1cc(C(=O)c2ccccc2)c2ccccc21 | i | 22254 | ? | i
CC(C)[C@H](NC(=O)c1ccccc1)C(=O)OCC(=O)c1ccc2c(c1)NC(=O)CO2 | i | 23418 | i | i
COC(=O)c1ccccc1NC(=O)CCn1c(=O)oc2ccccc21 | i | i | i | i
COc1ccccc1N(Cc1ccccc1)S(=O)(=O)c1cc(C(=O)O)ccc1Cl | i | i | i | i
Cc1ccc(S(=O)(=O)Nc2ccc(C(=O)NCCCN3CCOCC3)cc2)cc1[N+](=O)[O-] | i | i | i | i
CCOC(=O)NCc1ccc2[nH]c(C)cc2c1 | i | i | i | i
Cc1ccc(C)c(NC(=O)C2CC(Cl)=CCC2C(=O)O)c1 (stereo not drawn) | i | i | i | i
